# According to the supplement of paper PMC10849652:
# About 8,800 targets were measured; listed, in parts, are those with a hit and a random draw of the rest. About 0.5% of all pairs of compound and target were hits. Unmarked numbers belong to inactive results.
# How the values were obtained:
# Assay in all cases: log2 fold change, soluble protein after heating vs DMSO (PISA); higher = thermal stabilisation; K562 lysate, 10 uM; active = over 0.2 and 3.5 SD of the protein, either way, in both replicates (recomputed)
# [1] = compound: NCC(=O)Nc1ccc(-n2nc(C(F)(F)F)cc2-c2ccc3c(ccc4ccccc43)c2)cc1
# In short: (§1)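 Pellets of K562 cells were dounce-homogenised in PBS pH 7.4 with 1 mM MgCl2, and the crude extract was held at 1 mg/mL protein for a 30 min treatment with 10 μM compound. Aliquots were heated for 3 min over 48°C-58°C and pooled before NP-40 was added to 0.5% at 4°C. The supernatant from 21,000xg for 90 min was quantified by TMTpro 16plex LC-MS/MS with channel sums equalised. Values are reported from duplicates as log-two fold change in thermal stability relative to solvent controls.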
# vorinostat = compound: O=C(CCCCCCC(=O)Nc1ccccc1)NO [vorinostat]
# In short: as §1
# silmitasertib = compound: O=C(O)c1ccc2c(c1)nc(Nc1cccc(Cl)c1)c1ccncc12 [silmitasertib]
# In short: as §1
# [2] = compound: O=C1NC(=O)C(c2cnc3ccccn23)=C1c1cn2c3c(cc(F)cc13)CN(C(=O)N1CCCCC1)CC2
# In short: as §1
# entospletinib = compound: c1cn2cc(-c3ccc4cn[nH]c4c3)nc(Nc3ccc(N4CCOCC4)cc3)c2n1 [entospletinib]
# In short: as §1
# Chain of UniProt Q7Z460 (Q7Z460 whole entry, looked up): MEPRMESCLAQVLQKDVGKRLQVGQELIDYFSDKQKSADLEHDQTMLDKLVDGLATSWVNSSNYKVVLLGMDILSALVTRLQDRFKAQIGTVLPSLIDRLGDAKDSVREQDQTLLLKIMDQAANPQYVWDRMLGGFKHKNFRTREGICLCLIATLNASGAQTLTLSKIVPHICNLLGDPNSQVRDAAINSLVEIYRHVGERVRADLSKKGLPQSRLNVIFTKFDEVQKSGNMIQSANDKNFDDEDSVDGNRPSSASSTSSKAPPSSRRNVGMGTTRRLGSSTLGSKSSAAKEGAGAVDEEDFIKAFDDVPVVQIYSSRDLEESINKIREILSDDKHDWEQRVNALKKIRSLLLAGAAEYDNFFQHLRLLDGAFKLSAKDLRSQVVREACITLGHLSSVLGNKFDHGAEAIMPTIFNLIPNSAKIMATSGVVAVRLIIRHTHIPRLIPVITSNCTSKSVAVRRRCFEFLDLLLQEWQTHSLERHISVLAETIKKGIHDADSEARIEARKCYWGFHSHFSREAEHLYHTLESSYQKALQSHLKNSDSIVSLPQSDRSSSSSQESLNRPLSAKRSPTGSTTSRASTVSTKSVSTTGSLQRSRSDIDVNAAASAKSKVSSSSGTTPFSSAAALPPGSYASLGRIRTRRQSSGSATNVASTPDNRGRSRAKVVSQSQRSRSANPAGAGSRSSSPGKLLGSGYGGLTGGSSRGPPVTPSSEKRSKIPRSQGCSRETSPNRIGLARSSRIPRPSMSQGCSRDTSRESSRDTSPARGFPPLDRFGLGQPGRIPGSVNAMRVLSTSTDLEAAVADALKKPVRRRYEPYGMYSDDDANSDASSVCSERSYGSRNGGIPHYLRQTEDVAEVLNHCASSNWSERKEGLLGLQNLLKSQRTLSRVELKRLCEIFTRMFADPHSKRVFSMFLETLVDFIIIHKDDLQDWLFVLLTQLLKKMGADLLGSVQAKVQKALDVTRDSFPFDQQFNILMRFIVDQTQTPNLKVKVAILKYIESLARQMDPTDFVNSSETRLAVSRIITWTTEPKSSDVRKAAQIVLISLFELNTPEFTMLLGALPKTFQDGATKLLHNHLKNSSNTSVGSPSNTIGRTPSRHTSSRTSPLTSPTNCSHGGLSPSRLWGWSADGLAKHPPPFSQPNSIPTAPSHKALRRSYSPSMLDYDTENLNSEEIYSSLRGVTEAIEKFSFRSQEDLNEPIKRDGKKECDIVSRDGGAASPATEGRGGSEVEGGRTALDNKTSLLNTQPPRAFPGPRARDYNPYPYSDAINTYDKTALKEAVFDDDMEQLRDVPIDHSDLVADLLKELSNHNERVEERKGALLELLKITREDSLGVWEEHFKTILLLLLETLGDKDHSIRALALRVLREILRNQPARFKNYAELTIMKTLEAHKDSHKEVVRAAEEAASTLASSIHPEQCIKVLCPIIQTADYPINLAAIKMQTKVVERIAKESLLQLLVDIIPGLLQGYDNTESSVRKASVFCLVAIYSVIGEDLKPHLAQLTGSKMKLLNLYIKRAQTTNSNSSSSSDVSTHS
# Chain of UniProt O94760 (O94760 whole entry, looked up): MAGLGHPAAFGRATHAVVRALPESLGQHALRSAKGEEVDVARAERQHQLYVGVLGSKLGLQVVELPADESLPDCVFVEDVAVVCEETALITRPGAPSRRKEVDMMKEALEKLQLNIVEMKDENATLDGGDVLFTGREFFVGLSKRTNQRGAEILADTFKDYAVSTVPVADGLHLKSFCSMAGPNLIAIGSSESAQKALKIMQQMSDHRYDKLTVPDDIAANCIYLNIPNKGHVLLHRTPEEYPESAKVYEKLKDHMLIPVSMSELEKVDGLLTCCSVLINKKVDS
# Chain of UniProt P19784 (P19784 whole entry, looked up): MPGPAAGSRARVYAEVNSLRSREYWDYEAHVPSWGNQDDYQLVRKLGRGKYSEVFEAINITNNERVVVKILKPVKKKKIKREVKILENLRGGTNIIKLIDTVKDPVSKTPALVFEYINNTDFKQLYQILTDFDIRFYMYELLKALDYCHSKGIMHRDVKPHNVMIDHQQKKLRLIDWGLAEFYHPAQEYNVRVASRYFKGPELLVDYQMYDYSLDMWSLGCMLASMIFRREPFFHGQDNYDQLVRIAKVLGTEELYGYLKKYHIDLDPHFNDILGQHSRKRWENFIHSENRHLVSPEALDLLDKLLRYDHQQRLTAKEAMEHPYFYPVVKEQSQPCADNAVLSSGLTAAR
# Chain of UniProt Q8IY22 (Q8IY22 whole entry, looked up): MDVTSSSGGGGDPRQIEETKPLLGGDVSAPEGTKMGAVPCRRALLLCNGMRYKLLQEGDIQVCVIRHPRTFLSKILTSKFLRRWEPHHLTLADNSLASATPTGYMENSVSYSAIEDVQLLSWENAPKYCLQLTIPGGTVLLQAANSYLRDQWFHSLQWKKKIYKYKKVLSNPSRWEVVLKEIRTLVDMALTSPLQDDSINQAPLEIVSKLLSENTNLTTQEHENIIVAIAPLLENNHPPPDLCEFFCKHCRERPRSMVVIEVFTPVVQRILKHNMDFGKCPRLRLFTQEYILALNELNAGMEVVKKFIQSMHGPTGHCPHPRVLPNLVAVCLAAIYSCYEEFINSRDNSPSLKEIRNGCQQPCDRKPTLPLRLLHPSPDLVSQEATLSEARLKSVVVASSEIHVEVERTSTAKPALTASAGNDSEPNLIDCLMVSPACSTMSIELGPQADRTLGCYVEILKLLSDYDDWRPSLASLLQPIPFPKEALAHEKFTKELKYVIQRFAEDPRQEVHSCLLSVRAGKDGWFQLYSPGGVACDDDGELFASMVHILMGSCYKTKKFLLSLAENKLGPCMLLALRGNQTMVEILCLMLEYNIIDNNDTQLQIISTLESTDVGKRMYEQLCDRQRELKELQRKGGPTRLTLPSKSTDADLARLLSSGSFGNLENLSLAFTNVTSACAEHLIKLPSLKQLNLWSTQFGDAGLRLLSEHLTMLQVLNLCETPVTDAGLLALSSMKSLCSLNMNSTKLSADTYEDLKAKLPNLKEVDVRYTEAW
# Chain of UniProt P04080 (P04080 whole entry, looked up): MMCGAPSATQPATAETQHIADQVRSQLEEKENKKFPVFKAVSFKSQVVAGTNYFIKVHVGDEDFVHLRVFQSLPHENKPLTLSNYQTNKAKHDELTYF
# Chain of UniProt Q14746 (Q14746 whole entry, looked up): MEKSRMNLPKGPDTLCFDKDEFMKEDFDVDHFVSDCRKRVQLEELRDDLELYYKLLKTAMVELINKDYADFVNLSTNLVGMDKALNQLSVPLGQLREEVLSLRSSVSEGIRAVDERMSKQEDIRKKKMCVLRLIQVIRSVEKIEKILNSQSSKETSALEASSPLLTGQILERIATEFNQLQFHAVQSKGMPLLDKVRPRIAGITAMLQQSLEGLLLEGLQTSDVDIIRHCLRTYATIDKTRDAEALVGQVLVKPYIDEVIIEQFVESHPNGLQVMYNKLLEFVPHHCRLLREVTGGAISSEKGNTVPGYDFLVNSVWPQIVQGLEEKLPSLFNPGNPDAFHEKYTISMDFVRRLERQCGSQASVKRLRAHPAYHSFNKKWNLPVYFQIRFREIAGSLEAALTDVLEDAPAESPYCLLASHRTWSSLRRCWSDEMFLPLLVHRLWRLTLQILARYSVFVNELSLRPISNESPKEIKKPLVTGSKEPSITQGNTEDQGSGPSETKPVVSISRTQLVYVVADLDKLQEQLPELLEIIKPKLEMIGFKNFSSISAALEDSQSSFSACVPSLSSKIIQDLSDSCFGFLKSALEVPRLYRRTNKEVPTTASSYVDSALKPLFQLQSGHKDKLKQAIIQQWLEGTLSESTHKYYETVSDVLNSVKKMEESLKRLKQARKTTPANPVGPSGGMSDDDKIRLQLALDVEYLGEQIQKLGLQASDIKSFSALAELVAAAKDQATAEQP
# Chain of UniProt P48729 (P48729 whole entry, looked up): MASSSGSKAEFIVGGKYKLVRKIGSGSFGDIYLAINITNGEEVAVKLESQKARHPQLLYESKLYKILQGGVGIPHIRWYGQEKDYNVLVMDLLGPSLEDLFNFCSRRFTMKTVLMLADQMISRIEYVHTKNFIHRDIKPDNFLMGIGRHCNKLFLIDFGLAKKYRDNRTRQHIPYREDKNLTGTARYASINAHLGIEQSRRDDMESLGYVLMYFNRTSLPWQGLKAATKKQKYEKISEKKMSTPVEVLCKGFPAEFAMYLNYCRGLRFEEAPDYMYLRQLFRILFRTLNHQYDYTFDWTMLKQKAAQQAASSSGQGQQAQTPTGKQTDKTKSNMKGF
# Chain of UniProt Q13217 (Q13217 whole entry, looked up): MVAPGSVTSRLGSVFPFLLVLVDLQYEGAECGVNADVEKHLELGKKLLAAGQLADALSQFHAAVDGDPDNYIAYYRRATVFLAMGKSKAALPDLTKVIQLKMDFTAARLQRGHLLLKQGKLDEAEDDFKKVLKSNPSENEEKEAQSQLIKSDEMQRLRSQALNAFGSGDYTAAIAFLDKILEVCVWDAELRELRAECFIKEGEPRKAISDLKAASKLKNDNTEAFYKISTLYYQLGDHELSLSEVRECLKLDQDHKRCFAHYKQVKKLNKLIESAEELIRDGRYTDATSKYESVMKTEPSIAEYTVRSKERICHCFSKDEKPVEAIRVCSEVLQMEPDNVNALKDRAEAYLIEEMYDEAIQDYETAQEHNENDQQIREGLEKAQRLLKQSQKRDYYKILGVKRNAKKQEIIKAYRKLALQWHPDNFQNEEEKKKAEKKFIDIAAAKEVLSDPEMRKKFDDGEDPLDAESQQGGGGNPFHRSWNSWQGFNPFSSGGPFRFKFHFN
# Chain of UniProt P29373 (P29373 whole entry, looked up): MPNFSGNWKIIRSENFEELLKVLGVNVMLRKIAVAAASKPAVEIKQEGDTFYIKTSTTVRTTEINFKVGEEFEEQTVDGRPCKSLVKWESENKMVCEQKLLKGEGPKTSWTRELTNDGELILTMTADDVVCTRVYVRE
# Chain of UniProt Q8WUH1 (Q8WUH1 whole entry, looked up): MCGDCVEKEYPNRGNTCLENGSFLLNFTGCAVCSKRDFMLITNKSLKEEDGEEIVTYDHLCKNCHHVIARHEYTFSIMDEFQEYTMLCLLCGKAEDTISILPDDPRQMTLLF
# Chain of UniProt P24311 (P24311 whole entry, looked up): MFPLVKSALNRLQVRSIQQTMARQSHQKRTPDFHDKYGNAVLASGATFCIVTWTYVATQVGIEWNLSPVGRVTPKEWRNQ
Target,log2 fold change [1],log2 fold change (vorinostat),log2 fold change (silmitasertib),log2 fold change [2],log2 fold change (entospletinib)
COX7B (UniProt P24311),-0.043,0.081,0,0,0.104
COG2 (UniProt Q14746),-0.031,-0.315 (active),0.055,0.061,0.058
CMIP (UniProt Q8IY22),-0.101,-0.541 (active),0.018,0.021,-0.052
CUL1 (UniProt Q13616),0.001,0.072,0.006,-0.007,0.009
DNAJC3 (UniProt Q13217),-0.029,0.064,0.017,0.033,0
DNAH5 (UniProt Q8TE73),0.008,0.113,-0.179,,
CYP2S1 isoform 2 (UniProt Q96SQ9),0.014,0.067,-0.027,-0.025,0.055
DHRS1 (UniProt Q96LJ7),-0.154,-0.561 (active),-0.021,-0.055,-0.138
CNNM2 (UniProt Q9H8M5),0.001,0.068,0.065,0.051,-0.073
CNOT4 isoform 6 (UniProt O95628),-0.028,0.046,-0.032,-0.057,-0.011
CNOT2 (UniProt Q9NZN8),0.044,-0.207 (active),0.015,-0.009,-0.015
CPT1A (UniProt P50416),-0.033,0.406 (active),-0.001,-0.002,-0.06
DOK1 (UniProt Q99704),-0.036,-0.297 (active),-0.043,-0.012,-0.011
CLASP1 (UniProt Q7Z460),0.018,-0.317 (active),-0.015,-0.022,0.029
CSNK2A2 (UniProt P19784),0.383,-0.105,0.879 (active),-0.008,0.466
DIAPH1 (UniProt O60610),0.013,-0.014,0.009,-0.02,-0.003
DENND6A (UniProt Q8IWF6),-0.049,-0.38 (active),0.1,-0.07,-0.051
CHML (UniProt P26374),0.029,-0.286 (active),0.003,-0.022,0.006
CHEK2 (UniProt O96017),-0.021,-0.128,0.04,-0.006,-0.033
COG4 (UniProt Q9H9E3),0.101,-0.333 (active),0.022,-0.022,-0.023
CNOT6L (UniProt Q96LI5),0.019,-0.032,0.004,0.017,0
DENND1B (UniProt Q6P3S1),-0.063,-1.3 (active),0.28,-0.076,
CHMP4A isoform 2 (UniProt Q9BY43),0.011,0.1,-0.027,-0.051,0.019
CSTB (UniProt P04080),-0.097,0.125,-0.045,0.022,-0.007
CTPS1 (UniProt P17812),-0.007,0.565 (active),0.028,-0.008,-0.005
CSTF2 (UniProt P33240),0.001,0.046,0.007,0.013,-0.045
CLASP1 isoform 4 (UniProt Q7Z460),-0.214,0.167,0.06,,

Target,log2 fold change [1],log2 fold change (vorinostat),log2 fold change (silmitasertib),log2 fold change [2],log2 fold change (entospletinib)
DFFB (UniProt O76075),-0.003,0.258 (active),-0.025,0.013,-0.011
DDAH1 (UniProt O94760),-0.076,0.07,-0.035,0.017,-0.014
DNAH10 (UniProt Q8IVF4),0.103,0.065,0,0.069,0.065
DAPK1 isoform 3 (UniProt P53355),0.09,-0.477,0.833 (active),0.004,
CHURC1 isoform 2 (UniProt Q8WUH1),-0.048,0.285 (active),-0.039,-0.043,-0.128
CYP24A1 (UniProt Q07973),0.187,0.119,0.019,0.081,0.002
CIP2A (UniProt Q8TCG1),0.043,-0.608 (active),0.055,0.011,0.008
CLASP2 isoform 3 (UniProt O75122),0.035,-0.329 (active),-0.033,-0.02,0.005
CORO7 isoform 3 (UniProt P57737),-0.045,-0.176,0.042,0.004,0.005
CRABP2 (UniProt P29373),0.169,0.18,-0.05,0.007,-0.209
DDX20 (UniProt Q9UHI6),0.007,-0.348 (active),0.069,0.022,-0.008
DERA (UniProt Q9Y315),-0.015,0.063,-0.003,0.018,0
DDA1 (UniProt Q9BW61),-0.024,-0.289 (active),-0.006,0.05,0.054
CSNK1A1 (UniProt P48729),0.001,-0.276 (active),0.088,-0.044,0.017
COASY isoform 2 (UniProt Q13057),0.018,-0.214 (active),0.075,0.006,0.019
DENND4A isoform 2 (UniProt Q7Z401),0.046,-0.379 (active),0.043,-0.02,-0.013
DCUN1D4 isoform 3 (UniProt Q92564),0.066,0.128,-0.031,-0.121,-0.096
CSDE1 isoform 4 (UniProt O75534),-0.004,-0.33 (active),0.015,-0.009,0.04
DEF6 (UniProt Q9H4E7),0.085,-0.416 (active),0.032,-0.045,0.022
CYCS (UniProt P99999),0.017,0.114,-0.004,0.033,0.011
DDX39A (UniProt O00148),0.017,-0.383 (active),0.017,0.036,-0.033
COL6A5 (UniProt A8TX70),0.281,0.011,-0.003,0.022,0.009
CLP1 (UniProt Q92989),0.011,-0.307 (active),0.029,-0.027,0.008
COQ8A (UniProt Q8NI60),-0.043,-0.042,-0.161,0.016,0.053
COG6 (UniProt Q9Y2V7),0.021,-0.254 (active),0.072,0.09,0.026
DOCK10 (UniProt Q96BY6),0,-0.07,0.143,-0.064,0.023
COL12A1 (UniProt Q99715),0.29,0.037,-0.079,0.908,-0.036
